Assay outcomes deposited in PubChem BioAssay by National Center for Advancing Translational Sciences (NCATS).
Rab9 prom act: Rab9 promoter activation; Huh7 Rab9 promoter-luciferase reporter, luminescence, 24 h; Potency, µM (highest dose often 9.22 µM), for the others: top-dose activation, negative = inhibition, most hits filed as activators; 320,000 tested, 2.8% active; AID 485297; also: % of control where 0% means no effect; nearly all actives have a fitted effect of over 60% in size
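Rab9 promoter-driven luciferase in stably transfected Huh7 cells; 1500 cells/well rested 2 h, exposed to compound in DMSO for 24 h at 37 °C, 5% CO2. Luminescence read 10 min after adding luciferase reagent at ambient temperature.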
SMN2 splice enh: enhancers of SMN2 splice variant expression. HEK293 SMN2-luciferase splicing reporter, luminescence, 30-36 h. Potency, µM (series often up to 46.1 µM), for inactives: at the highest dose activity change, positive = activation, actives largely listed as activators. 210,000 tested, 2.8% active. AID 1458; also: % of control where 0% means no effect; nearly all actives have a fitted effect of over 55% in size
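HEK293 cells carry an SMN2 […]–luciferase reporter in which exon 7 inclusion puts luciferase in frame. Cells were plated 10-12 h before compound addition, then incubated 30-36 h at 37C. ONE-Glo luminescence was read; sodium butyrate at 4.5 mM final served as control.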
ELG1 genotoxic: inducers of genotoxicity in HEK293T ELG1-luciferase cells; HEK293T ELG1-luciferase reporter, luminescence, 16 h; Potency, µM (doses to about 46 µM), for the others: at the highest dose activity change, positive = activation, actives largely listed as activators; 330,000 tested, 1.3% active; AID 504466; also: % of control where 0% means no effect; nearly all actives have a fitted effect of over 60% in size
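Step 1: seed 2,000 HEK293T ELG1-luciferase cells per well. Step 2: add compound or DMSO, incubate 16 hr at 37 °C. Step 3: ONE-Glo, 30 min at room temperature, read luminescence.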
NPC1 promoter act: activates the NPC1 promoter; Huh7 NPC1 promoter luciferase reporter, 24 h; Potency, µM (series often up to 9.22 µM), for the others: top-dose activation, actives largely listed as activators; 320,000 tested, 2.4% active; also: % of control where 0% means no effect; nearly all actives have a fitted effect of over 60% in size
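Compounds in DMSO were transferred onto Huh7 NPC1-luciferase reporter cells pre-incubated 2 h; after 24 h at 37 °C, Amplite reagent was dispensed and luminescence recorded 10 min later.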
FLuc modulator: counter-screen for miR-21 project: firefly luciferase inhibitors or activators | P08659 | purified FLuc, Km substrates, luminescence inhibition | Potency, µM (doses to about 57.5 µM), inactives show top-dose activity change, negative = inhibition, most hits filed as inhibitors | 360,000 tested, 6.9% active | AID 588342;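 also: plate controls were vehicle for no effect and reference inhibitor for full effect; nearly all actives have a fitted effect of over 55% in size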
Target sequence (P08659 whole entry, looked up): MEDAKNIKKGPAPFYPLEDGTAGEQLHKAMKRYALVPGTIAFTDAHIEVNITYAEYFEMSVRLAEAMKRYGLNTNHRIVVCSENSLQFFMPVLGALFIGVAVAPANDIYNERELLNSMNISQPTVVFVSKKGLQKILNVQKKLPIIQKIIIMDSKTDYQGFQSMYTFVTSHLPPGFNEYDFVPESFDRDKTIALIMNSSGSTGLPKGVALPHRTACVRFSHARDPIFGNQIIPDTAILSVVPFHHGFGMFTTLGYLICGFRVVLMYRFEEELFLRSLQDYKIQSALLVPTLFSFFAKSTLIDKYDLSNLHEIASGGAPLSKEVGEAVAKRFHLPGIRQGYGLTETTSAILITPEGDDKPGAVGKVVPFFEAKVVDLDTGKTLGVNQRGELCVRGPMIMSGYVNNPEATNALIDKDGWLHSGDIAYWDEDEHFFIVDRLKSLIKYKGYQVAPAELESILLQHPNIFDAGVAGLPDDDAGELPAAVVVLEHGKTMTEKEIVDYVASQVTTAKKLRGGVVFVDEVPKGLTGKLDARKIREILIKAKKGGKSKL
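Purified P. pyralis luciferase (10nM final) with 10uM D-luciferin and 10uM ATP (Km levels) in 50mM Tris acetate pH 7.5, 10mM Mg acetate, 0.01% Tween-20, 0.05% BSA; qHTS 6-point titration, ~60 µM downward; luminescence read.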
Starred values were filed as active, the others as inactive; [ ] = another dose, or the depositor's remark. This is a sample that favours compounds with a hit; in the whole collection about 7.5% have one here. Calls follow the shape of the dose curve; as a rule, active = well fitted curve in the direction sought with a large enough effect; inconclusive = small, poorly fitted or top-dose-only effect, or another doubt; inactive = no such curve, though single readings can be large; an effect the other way counts as inactive or inconclusive. Potency is read from the fitted curve at half-maximal effect.

Results for Cc1ccc(-c2cc(-c3ccccc3[N+](=O)[O-])[nH]n2)c(O)c1 ?
Rab9 prom act: 3.5µM*; SMN2 splice enh: 18µM*; ELG1 genotoxic: inconclusive; NPC1 promoter act: inconclusive; FLuc modulator: inconclusive

How did O=C(NCc1ccco1)c1cc2ccc(O)cc2oc1=O do in these assays?
Rab9 prom act: inconclusive; SMN2 splice enh: 8%; ELG1 genotoxic: inconclusive; NPC1 promoter act: inconclusive; FLuc modulator: 11µM*

Results for COc1cccc(CNC(=O)CSc2nnc3c(n2)[nH]c2ccc(C)cc23)c1 ?
Rab9 prom act: -8%; ELG1 genotoxic: 2%; NPC1 promoter act: -8%; FLuc modulator: 1%

Results for FC(F)(F)c1cc(NC(=S)N2c3ccccc3-n3cccc3[C@H]2c2cccnc2)cc(C(F)(F)F)c1 ?
SMN2 splice enh: -2%[9.22 µM]

How did CCC1=NN(C(=O)c2cccc([N+](=O)[O-])c2)C(O)(c2ccc(C)cc2)C1 (configuration not stated) do in these assays?
Rab9 prom act: 3%; ELG1 genotoxic: -6%; NPC1 promoter act: -6%; FLuc modulator: inconclusive

How did O=C(Nc1nnc(-c2cccs2)o1)c1cccc(Oc2ccccc2)c1 do in these assays?
Rab9 prom act: 7%; SMN2 splice enh: 1%; ELG1 genotoxic: -9%; NPC1 promoter act: 3%; FLuc modulator: -16%

Results for CC(C)(C)NC(=O)NC(=O)Cn1ccsc1=N ?
Rab9 prom act: 1%; SMN2 splice enh: 3%; ELG1 genotoxic: 1%; NPC1 promoter act: -3%; FLuc modulator: 4%

Results for CCCN(C(=O)c1cc2c(s1)-c1ccccc1SC2)c1ccccc1F ?
SMN2 splice enh: -25%; FLuc modulator: 3%

What do the screens show for `CCn1c(CN2CCOCC2)nnc1SCC(=O)Nc1cccc(C)c1`?
Rab9 prom act: 17%; ELG1 genotoxic: -3%; NPC1 promoter act: -5%; FLuc modulator: 3%

What do the screens show for `CCCCC(=O)Nc1nc2ccc(C(=O)OC)cc2s1`?
Rab9 prom act: 2.2µM*; SMN2 splice enh: inconclusive; ELG1 genotoxic: inconclusive; NPC1 promoter act: inconclusive; FLuc modulator: inconclusive

What do the screens show for `COc1ccccc1-c1ccc(SCc2ccc(F)cc2)nn1`?
Rab9 prom act: 24%; SMN2 splice enh: 11%; ELG1 genotoxic: 5%; NPC1 promoter act: 16%; FLuc modulator: 24µM*

What do the screens show for `Cc1ccc(Cn2cc(CCC(=O)NC3CCCCC3)c3ccccc32)cc1`?
FLuc modulator: -11%

How did O=[N+]([O-])c1ccc(COc2ccccc2/C=N/O)cc1 do in these assays?
Rab9 prom act: inconclusive; SMN2 splice enh: 16µM*; ELG1 genotoxic: 13%; NPC1 promoter act: inconclusive; FLuc modulator: inconclusive

How did COc1cccc(/C=N/NC(=O)c2cc(-c3cccn3C)n[nH]2)c1 do in these assays?
Rab9 prom act: -5%; SMN2 splice enh: 15%; ELG1 genotoxic: -1%; NPC1 promoter act: -4%; FLuc modulator: inconclusive

Results for CCC(=O)Nc1ccc(Oc2ccc3c(c2)C(=O)NC3=O)cc1 ?
Rab9 prom act: -5%; SMN2 splice enh: inconclusive; ELG1 genotoxic: 1%; NPC1 promoter act: -2%; FLuc modulator: 1%

How did CNC(=O)C1CCN(C(=O)N2CC(C)Oc3ccc(Cl)cc32)CC1 (configuration not stated) do in these assays?
FLuc modulator: 3%

How did COc1cc(NC(=O)Cn2ccc3ccccc3c2=O)cc(OC)c1OC do in these assays?
SMN2 splice enh: 4%; FLuc modulator: 3%

What do the screens show for `O=C(CCN1C(=O)C2CCCCC2C1=O)Nc1nc2ccc(F)cc2s1` (configuration not stated)?
Rab9 prom act: 0.4µM*; ELG1 genotoxic: inconclusive; NPC1 promoter act: 0.63µM*; FLuc modulator: 0.85µM*

How did COc1ccccc1N1CCN(/N=C/c2cccc(Cl)c2)CC1 do in these assays?
Rab9 prom act: 2.2µM*; ELG1 genotoxic: 16µM*; NPC1 promoter act: 3.2µM*; FLuc modulator: 12µM*

How did CCOC(=O)Nc1nc(-c2ccc(F)cc2F)cs1 do in these assays?
Rab9 prom act: inconclusive; SMN2 splice enh: 26%; ELG1 genotoxic: 14%; NPC1 promoter act: inconclusive; FLuc modulator: 19µM*

What do the screens show for `COc1cc(/C=N/NC(=O)COc2ccc(C)cc2)ccc1OC(=O)c1cccs1`?
Rab9 prom act: 2%; SMN2 splice enh: -15%[1.84 µM]; ELG1 genotoxic: 11%; NPC1 promoter act: -2%; FLuc modulator: 11µM*

What do the screens show for `Cc1ccc(NC(=O)/C(C#N)=C/c2ccc(-c3ccc(Cl)c(C(=O)O)c3)o2)cc1C`?
SMN2 splice enh: -6%; FLuc modulator: 3.8µM*

Results for O=C(c1cc(-c2cccs2)on1)N1CCCc2ccccc21 ?
Rab9 prom act: 22%; SMN2 splice enh: 22%; ELG1 genotoxic: inconclusive; NPC1 promoter act: 14%; FLuc modulator: 17µM*

Results for CC1=C(C)CC(C(=O)NCC(=O)c2ccccc2)C(C(=O)O)C1 (configuration not stated) ?
Rab9 prom act: 22%; SMN2 splice enh: 17%; ELG1 genotoxic: 16µM*; NPC1 promoter act: 4%; FLuc modulator: 15µM*

What do the screens show for `CCN(/C=N/c1sc2c(c1C#N)CCCCC2)CC`?
Rab9 prom act: 3.2µM*; SMN2 splice enh: 11µM*; ELG1 genotoxic: inconclusive; NPC1 promoter act: 2.5µM*; FLuc modulator: 4.8µM*

What do the screens show for `Cc1ccc2nc(/C(C#N)=N/O)[nH]c2c1`?
Rab9 prom act: -9%; SMN2 splice enh: 5%; ELG1 genotoxic: -4%; NPC1 promoter act: 8%; FLuc modulator: 13µM*

Results for O=C(CSc1ccc([N+](=O)[O-])cn1)Nc1ccc2c(c1)OCCO2 ?
Rab9 prom act: 0%; SMN2 splice enh: -6%; ELG1 genotoxic: 3%; NPC1 promoter act: 0%; FLuc modulator: inconclusive

How did CC1CCCN(C(=O)CNC(=O)c2sc3ccccc3c2Cl)C1 (configuration not stated) do in these assays?
Rab9 prom act: 2.5µM*; ELG1 genotoxic: inconclusive; NPC1 promoter act: inconclusive; FLuc modulator: 15µM*

What do the screens show for `COC(=O)N=Nc1c(O)[nH]c2ccc(Br)cc12`?
Rab9 prom act: 14%; ELG1 genotoxic: -5%; NPC1 promoter act: 12%; FLuc modulator: -8%

How did Cc1cc(=Nc2ccc3c(c2)c(N)cc(C)[n+]3C)nc(N)n1C do in these assays?
SMN2 splice enh: -6%[9.22 µM]

How did O=C(NCC1CC1)c1ccc2c3n(nc2c1)-c1ccccc1CO3 do in these assays?
Rab9 prom act: inconclusive; ELG1 genotoxic: inconclusive; NPC1 promoter act: 0.35µM*; FLuc modulator: 0.48µM*

How did CCOc1ccc(Cl)cc1S(=O)(=O)n1nnc2ccccc21 do in these assays?
Rab9 prom act: -6%; SMN2 splice enh: 25µM*; ELG1 genotoxic: -5%; NPC1 promoter act: -2%; FLuc modulator: 0%[2.3 µM]
